Compound activity from PubChem BioAssay.
The list is not random: actives were taken first. Their share in the collection is about 12%.
Cycloheximide cs: counter-screen hit for Shiga toxin inhibitors, cycloheximide | cell reporter, cycloheximide protein synthesis inhibition counterscreen | max response, % | hit rate 12% among 300,000 | AID 2314; in the data active = max response mostly above about 13%, no sharp cut-off; inactive = mostly below about 14%; also: read at 38.3 µM for the half of the compounds with a filed dose
Shiga toxin inh: inhibitors of Shiga toxin in Vero cells. AID 2315. Vero cells, Shiga toxin protein synthesis inhibition reporter. inhibition, % at 38.7 µM. hit rate 9.2% among 290,000; in the data active = inhibition mostly above about 28%, no sharp cut-off; inactive = mostly below about 43%
Sm TGR block: inhibitors of Schistosoma mansoni thioredoxin glutathione reductase | Q962Y6 | purified TGR, DTNB reduction, TNB absorbance 405 nm | Potency, µM (top dose mostly 114 µM), most hits filed as inhibitors | hit rate 3% among 360,000 | AID 485364; active = well fitted inhibition curve with a large enough effect; inconclusive = small, poorly fitted or top-dose-only effect; inactive = no such curve, though single readings can be large or run the other way; also: nearly all actives have a fitted effect of over 60% in size
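TGR 20 nM + NADPH 100 uM (dispensed conc.), cpd preinc 15 min RT; start with NADPH (500 uM addition) then DTNB (15 mM addition). Kinetic TNB absorbance, 405 nm filter. Four-parameter Hill fit across titration.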
FMDV inh: antivirals against foot and mouth disease virus; FMDV antiviral cell-based qHTS; Potency, µM (series often up to 57.9 µM), hits mostly inhibitors; hit rate 1.2% among 410,000; AID 1159524; calls by dose curve; tested in HEK293T cells; also: read-out not given here; nearly all actives have a fitted effect of over 45% in size
Numbers stand for hits; 0 = inactive; ? = inconclusive; - = not tested or not shown; + = active, no number; [ ] = dose if it differs, or a comment.

SMILES | Cycloheximide cs | Shiga toxin inh | Sm TGR block | FMDV inh
COc1ccc(/C=C/C(=O)c2ccc3c(c2)OCCO3)cc1[N+](=O)[O-] | 0 | 0 | 0 | ?
COc1ccc(-c2cc(C(F)(F)F)nc(SCC(=O)NCc3ccc(Cl)cc3)n2)cc1 | - | - | 0 | 0
Cc1ccc(N=N/C(=C\O)C(=O)c2ccc(Cl)cc2)cc1 | 36 | 106 | 0 | ?
COc1cc(C(=O)NNc2nc3cc4c(cc3s2)OCO4)cc(OC)c1OC | 0 | 0 | 0 | 0
CC1(c2ccc(OC(F)F)cc2)NC(=O)N(CC(=O)Nc2ccc(Cl)cc2F)C1=O (centres undefined) | 13 | 0 | 0 | 0
COC(=O)N1CCCc2cc(S(=O)(=O)NCc3ccccc3)ccc21 | - | - | 0 | 0
COc1cccc(-c2nnc(SCc3ccc(C#N)cc3)n2Cc2ccco2)c1 | 0 | 0 | 39.8µM | 0
O=C(Cc1nnc(NC(=O)c2ccccc2)s1)N/N=C/c1ccco1 | 0 | 0 | 0 | 0
CCOC(=O)c1c(NC(=O)CSc2cn(CCNC(=O)c3ccc(OC)cc3)c3ccccc23)sc2c1CCC2 | - | - | 0 | 0
Cc1cc(N2CCN(c3ccccc3F)CC2)nc2cc(O)ccc12 | 25 | 95 | 0 | 0
CCc1ccc(C2=C(C)C(N3CCC(C(=O)Nc4ccc(F)cc4)CC3)=NS2(=O)=O)cc1 | - | - | 0 | 0
Cc1nc2nc(-c3cccs3)cn2nc1C | 31 | 0 | ? | 0
CCOC(=O)c1cnc2c(ccc3ccccc32)c1Cl | 21 | 121 | 0 | 0
CC(=O)c1c(C)[nH]c(C(=O)Nc2ccc(Cl)c(S(=O)(=O)N(C)C)c2)c1C | 24 | 109 | 0 | 0
Cc1cccc(Oc2nc(-c3ccccn3)nc3ccccc23)c1 | 34 | 63 | 0 | 0
OCCN(CCO)c1ccc(C(c2ccccc2Cl)c2ccc(N(CCO)CCO)cc2Cl)c(Cl)c1 | 0 | 0 | 0 | 40µM
CCc1ccc(NC(=O)Nc2cn(C)c(=O)c3ccccc23)cc1 | - | - | 0 | 0
Cc1ccc(CNC(=O)C2c3ccccc3C(=O)N(C)C2c2c[nH]c3ccccc23)o1 (centres undefined) | 0 | 0 | 50µM | 0
Cc1ccc(CN2c3ccccc3-c3nc(SCC(=O)Nc4c(C)cc(C)cc4C)ncc3S2(=O)=O)cc1 | - | - | 0 | 0
Cc1ccc(C)c(N2CCN(C(=O)Cn3cnc4nc5c(cc4c3=O)CCCC5)CC2)c1 | - | - | 0 | ?
COCCOC(=O)/C=C1/NC(=O)CS1 | 0 | 0 | 0 | 0
O=C(c1ccc(-c2cccc(C(F)(F)F)c2)o1)N1CCOCC1 | 37 | 74 | 0 | 0
COc1cccc(N2C(=O)C(CC(=O)Nc3ccc(F)cc3)N(CCC3=CCCCC3)C2=O)c1 (centres undefined) | - | - | 0 | 0
Cc1ccsc1C(=O)NNC(=S)NC1CCCCC1 | 38 | 37 | 0 | 0
CCOC(=O)C1CCN(C(=O)COC(=O)c2ccc(Br)o2)CC1 | 0 | 0 | 0 | 0
SMILES | Cycloheximide cs | Shiga toxin inh | Sm TGR block | FMDV inh
O=C(Nc1cnn(C23CC4CC(CC(C4)C2)C3)c1)c1cnn2cccnc12 | 64 | 90 | 0 | 0
Cc1ccc(C(=O)c2oc3ccccc3c2N)cc1 | 20 | 74 | 0 | 0
C=CCOc1cccc(C2C(C(=O)c3ccco3)=C(O)C(=O)N2Cc2ccncc2)c1 (centres undefined) | 29 | 40 | 45µM | 0
Cn1cccc1CC(=O)N/N=C\c1cccs1 | 0 | 0 | 0 | 0
Cc1ccc2nc(N3C(=O)C(O)=C(C(=O)c4ccco4)C3c3ccc(C)o3)sc2c1 (centres undefined) | 31 | 80 | 32µM | 0
COc1ccc([C@]23Cc4ccccc4C(O2)C2=C(CC4(CCCCC4)OC2=O)O3)cc1 | 37 | + | 0[22.9 µM] | -
COc1ccc(N(CC(=O)NCCSCc2ccco2)S(=O)(=O)c2ccccc2)cc1Cl | 0 | 0 | 18µM | 0
COc1ccccc1CC(=O)Nc1cc2oc3ccccc3c2cc1OC | 25 | 0 | 0 | -
Cc1nnc(N=c2ssnc2Cl)o1 | - | - | 28µM | ?
CC1CSc2nc3sc4c(c3c(=O)n21)CCCC4 (centres undefined) | 22 | 0 | 0 | 0
CCOc1cccc2cc(-c3nc(-c4ccc(Cl)cc4)c(C)s3)c(=O)oc12 | - | - | 0 | 0
CCCOc1ccccc1NC(=O)/C=C/c1ccc(OC)c(S(=O)(=O)N2CCOCC2)c1 | - | - | - | 0
Cn1c(N)c(C(=O)Nc2ccc3ccccc3c2)sc1=S | 43 | 57 | 0 | 0
COCCNC(=O)C(=O)Nc1ccc(Br)cc1 | 47 | 71 | 0 | 0
COc1ccc(S(=O)(=O)CCC(=O)NCCc2cccc(C)c2)cc1 | 0 | 0 | 0 | 0
O=C(NNC1=NCCCCC1)Nc1ccc(Cl)cc1 | 23 | 0 | 0 | 0
Cc1cc(C)c2nc(N3C(=O)C(O)=C(C(=O)c4ccco4)C3c3ccc(O)cc3)sc2c1 (centres undefined) | - | - | 0 | 0
CCc1nc2ccccc2n1CCCCOc1ccc(Cl)cc1 | - | - | 0 | ?
CN(C)S(=O)(=O)c1ccc(NC(=O)c2ccc(Br)o2)cc1 | 0 | 0 | 0 | 0
COc1ccc2c(c1)nc(SCC(C)O)n2C (centres undefined) | 11.8 | 0 | 0 | 0
O=C(Nc1ccn(-c2ccccc2)n1)c1ccc(Cl)cc1 | 45.1 | 106.2 | 0 | 0
CCOC(=O)c1cnc(SCc2ccc(C)cc2)nc1N | 33 | 106 | 0 | 0
Cc1cc(C)c(S(=O)(=O)N2CCN(C(=O)c3c(C)nn(-c4ccccc4)c3Cl)CC2)c(C)c1 | - | - | - | 25.1µM
CC1=C(C(=O)Nc2ccc(F)cc2F)C2(CCCCCC2)OC1=O | - | - | 0 | 0
Cc1ccc(CNC(=O)C2CCCN(c3nn4cc(-c5ccc(C)cc5)nc4s3)C2)cc1 (centres undefined) | - | - | 0 | 0
SMILES | Cycloheximide cs | Shiga toxin inh | Sm TGR block | FMDV inh
Cc1nn(-c2nc3ccccc3s2)c(N)c1-c1ccc(Cl)cc1 | 33.0 | 54.1 | 0 | 0
Cc1[nH]nc(Nc2ccc(C(C)C)cc2)c1[N+](=O)[O-] | 57 | 55 | 0 | 0
COc1ccc(-c2cc(C(=O)Nc3ccc4c(c3)OCO4)no2)cc1 | 0 | 0 | 0 | 0
Cc1cc(C)nc(NC(=O)c2cccs2)c1 | 21.2 | - | 0 | 0
CCc1ccc2c(c1)C(c1ccc([N+](=O)[O-])cc1)=NNC(c1ccc(F)cc1)=N2 | 24 | 63 | 0 | 0
c1cncc(-c2cc(-n3ccnc3)ncn2)c1 | - | - | - | 0
CCc1nnc(NC(=O)c2ccncc2)s1 | 0 | 0 | 0 | 0
COc1ccc(F)c(CN2CCOc3ccc(CN4CCC(O)(c5cccnc5)CC4)cc3C2)c1 | - | - | - | 0
COc1ccc(C(C[N+](=O)[O-])c2c(-c3ccccc3)cc3ccccn23)cc1OC (centres undefined) | 0 | 0 | 7.94µM | ?
COc1ccc(NC(=O)c2c(Nc3ccccc3)sc(C(=O)c3ccc(F)cc3)c2N)cc1 | 0 | 0 | 0 | ?
Cc1cc(/C=C(\C#N)C(=O)NC2CC2)c(C)[nH]1 | 68 | 94 | 0 | 0
COC(=O)CSc1nnc(CSc2nc(C)cc(C)n2)n1Cc1ccco1 | 0 | 0 | 40µM | 0
CCOC(=O)c1ccc(Nc2nc3ccc(C(=O)c4ccccc4)cc3n3c(C)nnc23)cc1 | - | - | 0 | 0
COC(=O)/C(=C/c1cccnc1)NC(=O)c1ccccc1 | 0 | 0 | 0 | 0
CCOc1ccc(N(CC)S(=O)(=O)N2CCCC(C(=O)Nc3cc(Cl)ccc3C)C2)cc1 (centres undefined) | - | - | 0 | ?
O=C(Nc1ncccc1O)c1cccc(S(=O)(=O)N2CCN(c3ccc(F)cc3)CC2)c1 | - | - | 0 | 0
O=C(CCCc1ccccc1)N=C1SC2CS(=O)(=O)CC2N1c1ccccc1 (centres undefined) | 0 | 0 | 0 | 0
C/C(CC(=O)NC12CC3CC(CC(C3)C1)C2)=N\NC(=O)c1cnccn1 | 0 | 0 | 0 | 0
CCOc1ccc(C(=O)Nc2ccccc2N2CCOCC2)cc1 | 0 | 0 | 0 | 0
Nc1nc(NC(=O)c2cccs2)nn1-c1ccccc1 | 30 | 0 | 0 | 0
COC(=O)C1=C(Nc2ccccc2NC(=O)c2ccccc2C(=O)O)CSC1 | 56.3 | 103.2 | ? | 0
COC(=O)CSc1nnc(NC(=O)/C=C\c2ccc3c(c2)OCO3)s1 | 0 | 0 | 0 | 0
CC(=O)NC1=C(NC2CCS(=O)(=O)C2)C(=O)c2ccccc2C1=O (centres undefined) | 0 | 0 | 0.71µM | 0
CCc1ccc2nc(/N=C(\N)NC(=O)c3ccccc3)nc(C)c2c1 | 0 | 0 | 0 | 0
CCCN1C(=O)S/C(=C\c2ccc(N3CCOCC3)o2)C1=O | 41 | 98 | 8.9µM | 0
